Bioassay records as filed in PubChem BioAssay.
FBW7 activator = activators of human E3 ligase FBW7. Q969H0. AlphaScreen FBW7–phospho-cyclin E peptide binding, activator screen. normalized activity (activation), % at 26.1 µM. actives 0.13% (n = 650,000); in the data active = normalized activity above about 1.9%;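 also: purified mutant Fbw7 with reduced substrate affinity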
MITF inh = inhibitors of human MITF; AlphaScreen MITF homodimerization, bead proximity signal; inhibition, % at 2.6 µM; actives 0.91% (n = 650,000); AID 1259374; in the data active = inhibition above about 50%;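 also: 0% = vehicle wells with protein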
TEAD-YAP block = TEAD-YAP interaction inhibition | HEK-TIYL cells, TEAD-Gal4/YAP UAS-luciferase luminescence | inhibition, % at 9.12 µM | actives 1.4% (n = 640,000) | AID 1259422; in the data active = inhibition above about 32%;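 also: 0% = median of test compound wells and 100% = reference inhibitor wells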
GPR151 ag = activators of human GPR151. PathHunter beta-arrestin GPR151 cells, luminescence. activation, % at 11.2 µM. actives 1% (n = 650,000). AID 1508602; in the data active = activation above about 4.9%;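 also: 0% = median of compound wells and 100% = cells with positive control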
GPR151 confirm = confirmation of human GPR151 activators; activation, % at 11.2 µM; 6,700 tested, under 10 active; shares compounds with GPR151 ag; AID 1508609; GPR151 PathHunter beta-arrestin cells, luminescence, 90 min; % of EA-reagent control over plate median;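 active = mean percent activation across replicates above the confirmation screen cutoff of 4.91%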
GPR119 ag = activates human GPR119 in a GPR151 counter-screen; shares compounds with GPR151 ag; actives 0.3% (n = 6,700); AID 1508611; activation, % at 11.2 µM; GPR119 PathHunter beta-arrestin cells, luminescence, 90 min; 0 = compound-well median, 100 = enzyme-acceptor control;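 active = mean percent activation in the counterscreen above 29.09%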;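 also: counterscreen on off-target GPR119 to flag nonselective hits from the GPR151 activator screen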
Target sequence (Q8TDV5 whole entry, looked up): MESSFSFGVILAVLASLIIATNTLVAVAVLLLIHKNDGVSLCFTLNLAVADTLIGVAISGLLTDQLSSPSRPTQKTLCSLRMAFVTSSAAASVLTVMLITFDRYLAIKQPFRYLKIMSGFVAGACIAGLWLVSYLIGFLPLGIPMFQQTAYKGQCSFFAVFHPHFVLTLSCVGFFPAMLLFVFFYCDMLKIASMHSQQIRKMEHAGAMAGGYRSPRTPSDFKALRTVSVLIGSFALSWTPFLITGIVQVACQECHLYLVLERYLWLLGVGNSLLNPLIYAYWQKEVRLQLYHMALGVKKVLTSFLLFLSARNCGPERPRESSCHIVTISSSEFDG
Active calls of the source: *; · = not tested or not shown; ! = not active in a repeat. In the library only some 3.5% were active in any assay of this set; here they are far more common.

SMILES	FBW7 activator	MITF inh	TEAD-YAP block	GPR151 ag	GPR151 confirm	GPR119 ag
O=C(NCc1ccccc1)C(Cc1ccccc1)N(C(=O)c1ccccn1)c1cccnc1 (stereo not drawn)	0	-7	3	1	·	·
CCOC(=O)C(NC(C)=O)(Nc1ccc(Cl)c(Cl)c1)C(F)(F)F (stereo not drawn)	0	11	3	3	·	·
CCCC(=O)NC(c1ccc(OC)cc1)c1cc([N+](=O)[O-])c2cccnc2c1O (stereo not drawn)	0	21	5	2	·	·
O=C(Cc1ccccc1)N/N=C/c1ccccn1	0	2	-17	-1	·	·
COc1ccc2c(c1)c(=O)cc(C)n2CC(=O)Nc1ccccc1OC	0	-6	19	-1	·	·
CCCn1c(-c2ccccc2)c(CC)n2c3c(=O)n(C)c(=O)n(C)c3nc12	1	12	6	1	·	·
COc1ccc(C(=O)Nc2ccccc2)cc1S(=O)(=O)N1CCCc2ccccc21	0	32	19	-1	·	·
Cc1ccc(C(=O)Nc2cccc(NC(=O)c3ccc(C)o3)c2)o1	0	0	-4	1	·	·
CCOC(=O)N1CCN(c2c(NC3CCC(C)CC3)c(=O)c2=O)CC1 (stereo not drawn)	0	1	-3	5.0*	0	9
CC(C)N(CCNc1nc(-c2ccc(N3CCOCC3)nc2)nc2c1ncn2C(C)C)C(C)C	0	-14	19	3	·	·
S=C(NCCCn1ccnc1)Nc1ccc(Br)cc1	0	8	-5	5.1*	-1	-8
O=C(O)CN=C(NS(=O)(=O)c1ccccc1)c1ccccc1	0	-2	14	4.9*!	0	13
COCc1cc(C)nc2sc(C(=O)Nc3cccc(C(=O)O)c3)c(N)c12	0	-7	-32	1	·	·
Cc1ccc(C)c(OC2=NS(=O)(=O)c3cc([N+](=O)[O-])ccc32)c1	0	-3	0	3	·	·
CCN1C(=O)/C(=C/c2ccc(OCc3ccc(C(=O)O)cc3)cc2)NC1=S	0	0	2	7.8*	0	0
COCCN(Cc1cccc(Cl)c1)C(=O)c1nc2ccc(-c3cn[nH]c3)cc2s1	0	2	-31	6.2*	0	-7
COc1ccc(Cl)cc1NC(=O)CN1CCC(n2nnc3ccccc32)CC1	0	14	-23	5.3*	0	-2
CC(=O)OC(C(=O)NCc1ccco1)c1ccncc1 (stereo not drawn)	0	-3	-5	11*	2	6
COCCCn1c(-c2ccc(C(C)(C)C)cc2)n[nH]c1=S	0	0	-10	12*	0	-12
CCCCNC(=O)NS(=O)(=O)c1ccc(C)cc1	0	15	0	6.1*!	0	2
CCOC(=O)c1c(C2COc3ccccc3O2)csc1NC(=O)c1ccc(OC)c(OC)c1 (stereo not drawn)	0	-13	7	0	·	·
CCOc1ccccc1CNc1sc2c(c1C(=O)Nc1cc(OC)ccc1OC)CCC2	0	13	-2	1	·	·
O=S(=O)(c1cccs1)N(Cc1ccco1)C1CCN(CCc2cccs2)CC1	0	17	3	7.5*	-1	-13
COc1ccc(/C(C)=N/NC(=O)c2ccccc2)cc1OC	0	-5	-52	1	·	·
CC(=O)Oc1cccc2ccc(/C=C/c3cc4c(cc3Cl)OCO4)nc12	0	15	-23	0	·	·
SMILES	FBW7 activator	MITF inh	TEAD-YAP block	GPR151 ag	GPR151 confirm	GPR119 ag
Cc1cc(N2CCN(C(=O)c3ccc(Br)cc3)CC2)c(F)cc1[N+](=O)[O-]	0	16	3	6.9*	0	-11
O=C(NCc1cccc(C(F)(F)F)c1)c1cccc(Nc2nccc3ccccc23)n1	0	2	2	5.5*	0	6
CC(C)CCN(Cc1cc([N+](=O)[O-])cc2c1OCOC2)S(=O)(=O)c1ccccc1F	0	8	-5	2	·	·
OCc1ccccc1NC(=S)Nc1cccnc1	0	12	0	5.8*	-1	-10
O=C1NC(=O)C2C1ON(c1ccc(Cl)cc1)C2c1ccc([N+](=O)[O-])cc1 (stereo not drawn)	0	-7	2	-1	·	·
COc1cc2c(cc1OC)C(COc1ccc(F)cc1)N(C(=O)C1CCCCC1)CC2 (stereo not drawn)	0	17	-8	0	·	·
Cc1ccc(C)c(N2C(=O)/C(=C/c3ccc(Cl)cc3)C=C2c2ccccc2)c1	0	0	4	-1	·	·
COc1cccc(/C=N\NC(=O)c2ccc(C)nc2)c1	0	17	-10	-2	·	·
CCOC(=O)c1ccc(NC(=O)COc2ccc(CC)cc2)cc1	0	4	3	4.9*	0	-1
NC(=O)c1cccn1Cc1ccccc1Cl	0	-4	-7	5.2*	-1	25
CCCCCCCCCCCCCCCC(=O)NCCO	0	-9	11	9.1*!	0	11
CCc1ccc(C(=O)CSc2n[nH]c(N)n2)cc1	0	17	-16	-2	·	·
Fc1ccc(OCc2nn3c(-c4ccncc4)nnc3s2)cc1	-1	3	7	6.1*	0	-6
O=C(C1CCCO1)N(c1ccc(Cl)cc1)C1C=CS(=O)(=O)C1 (stereo not drawn)	0	10	-9	9.6*	0	2
CC(C)(C)C(=O)COC(=O)c1cccc(S(=O)(=O)N2CCCC2)c1	0	4	3	1	·	·
N#Cc1ccc(NC(=O)COC(=O)C2COc3ccccc3O2)cc1 (stereo not drawn)	0	2	2	7.8*	0	1
O=C(CN(CC1CCCO1)C(=O)CCC(=O)Nc1nccs1)NCc1ccccc1 (stereo not drawn)	0	0	2	9.4*	1	4
COc1ccccc1N/C(N)=N/c1nc(C(F)(F)F)cc(=O)[nH]1	0	-9	7	5.1*	-1	-8
COc1ccc(OC)c(NC(=O)CC2C(=O)NCCN2C(=O)C(F)(F)F)c1 (stereo not drawn)	1	9	1	7.0*	0	1
Cc1ccc2ccc(C(Nc3ccccn3)c3ccc(C)c(C)c3)c(O)c2n1 (stereo not drawn)	0	9	10	0	·	·
COc1ccc(C(=O)NCCS(=O)(=O)NCCCOC(C)C)cc1	0	3	-2	5.2*	-2	-15
O=C1CCCN1CCCNc1nc(N2CCC(N3CCOCC3)CC2)nc2c1ncn2C1CCCCC1	0	-2	-1	14*	0	-6
